Source: PubChem BioAssay (NCI)
About 79,000 compounds went through this panel and 15% of them were active in at least one assay; those are over-represented in the sample as a whole. A number with no mark means an inactive call. Activity calls are given as the source filed them. Rule as the data show it: active = growth inhibition above about 70%; inactive = the rest.

Test: NCI Yeast Anticancer Drug Screen. Data for the rad50 strain (AID 155);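 also: 0% = growth of vehicle-only cultures of the same strain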
Settings: S. cerevisiae rad50 strain growth inhibition; at 50.0 µM; active compounds read high
Summary of the method: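 Relative growth inhibition (compound vs vehicle) was measured in yeast with a defined repair-gene alteration.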

Structure (SMILES) | growth inhibition
Cc1cc2c(Br)cc(Br)c(O)c2nc1C(=O)c1ccccc1 | 31.8%
N=C1c2ccccc2-c2ccccc21 | 66%
COc1ccc(-c2cn(-c3ccccc3)c3ncnc(N)c23)cc1 | 24.1%
Nc1ccc(N=Nc2ccccc2)c2ccccc12 | 97.8% (active)
CS(=O)(=O)C(=Cc1ccccc1Cl)S(C)(=O)=O | -12.7%
O=C1c2ccccc2C(=O)c2sc(Nc3cc(Cl)ccc3Cl)nc21 | 82.3% (active)
COC1=CC(=O)c2c(O)c3c(c(O)c2C1=O)C=C(C)OC3O (stereo not drawn) | 85.5% (active)
NC(=S)N/N=C1\NC(=O)/C(=C/c2ccc3c(c2)OCO3)S1 | -45.6%
CCN(CC)P(=S)(c1ccccc1CCP(=S)(c1ccccc1)c1ccccc1)N(CC)CC | 91.2% (active)
CCC(=O)Oc1c(Cl)cc(Cl)c(Cl)c1Cl | 43.4%
CCOC(=O)C(C)(C)C | 15.8%
COC1=CC(=O)c2ncccc2C1=O | 91.8% (active)
O=C1CCSC(=S)N1c1ccccc1C(F)(F)F | 99.1% (active)
O=C1c2cccc(NCCNCCO)c2C(=O)c2cccc(NCCNCCO)c21 | -10.3%
CCOc1cc2c(cc1O)CC[C@@H]1[C@@H]2CC[C@]2(C)[C@@H](O)CC[C@@H]12 | 41%
S=C(N/N=C/c1ccccn1)N1CC2CCC(CC2)C1 | 90.2% (active)
COc1ccc(Nc2nc3ccccc3s2)cc1 | 21%
O=C(OCC1OC(OCC(OC(=O)c2ccccc2)C(OC(=O)c2ccccc2)C(OC(=O)c2ccccc2)c2cnn(-c3ccccc3)n2)C(OC(=O)c2ccccc2)C(OC(=O)c2ccccc2)C1OC(=O)c1ccccc1)c1ccccc1 (stereo not drawn) | 97.5% (active)
O=C(CBr)Nc1ccc(Cc2ccc(NC(=O)CBr)cc2)cc1 | 97.3% (active)
CCOC(=O)Sc1nc2ccccc2[nH]1 | 53.2%

Structure (SMILES) | growth inhibition
C=C1OC(=O)C(=O)N1CC(=O)O | -1.35%
Nc1ncnc2c1ncn2C1OCC(O)C1O (stereo not drawn) | 81.6% (active)
CCOC(=O)C(Cc1cc(I)c(Oc2ccc(OC)cc2)c(I)c1)NC(C)=O (stereo not drawn) | 86.8% (active)
BrCc1ccc([Si](c2ccccc2)(c2ccccc2)c2ccc(CBr)cc2)cc1 | 48.1%
O=C1OC(C2OC(=O)C(=O)C2C(=O)c2ccc(Cl)cc2)C(C(=O)c2ccc(Cl)cc2)C1=O (stereo not drawn) | 82.9% (active)
Cc1ccc2c(c1)NC(=O)C(N=[N+]=[N-])(c1ccccc1)C2=O (stereo not drawn) | 89.8% (active)
NC(=O)C1CCCN1C(=O)C1CCCN(Cc2cc(CN3CCCC(C(=O)N4CCCC4C(N)=O)C3)cc(CN3CCCC(C(=O)N4CCCC4C(N)=O)C3)c2)C1 (stereo not drawn) | 78.1% (active)
CCCCN(CCCC)CC(O)Cc1cc2ccccc2c2ccccc12 (stereo not drawn) | 90.7% (active)
CN(/N=C\c1cccc([N+](=O)[O-])c1)C(c1cccc([N+](=O)[O-])c1)N(C)/N=C/c1cccc([N+](=O)[O-])c1 (stereo not drawn) | 43%
O=C(CCl)NC(=O)N(/N=C/c1ccco1)c1ccccc1 | 44.8%
CC1CCN(CCCOC(=O)c2ccccc2)CC1 | 58.9%
COC(=O)C1=C(C(=O)OC)C2C(C)=CC(C)=CN2C(C(=O)OC)=C1C(=O)OC (stereo not drawn) | 11.2%
CO/N=C/c1ccc([N+](=O)[O-])s1 | 65.7%
N/C(=N\N=C/c1ccc(O)c(O)c1O)NO | 41.1%
CC1=C[P+](c2ccccc2)(c2ccccc2)C=C(c2ccccc2)O1 | 84.5% (active)
CC(C)SC(=S)Nc1ccc(Cl)c([N+](=O)[O-])c1 | 99.3% (active)
Nc1ccc2oc(=O)c3ccccc3c2c1 | 85.3% (active)
CCCCCSc1nc2ncnc(N)c2[nH]1 | 6.25%
CC(C)Cn1cnc2c(SCc3cccc(F)c3)nc(N)nc21 | -10.4%

Test: NCI Yeast Anticancer Drug Screen. Data for the mec2-1 strain (AID 157)
Settings: S. cerevisiae mec2-1 strain, at 5.0 µM (retest, dose inferred, filed as 0.5), active compounds read high
Summary of the method: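 mec2-1 yeast strain, carrying an alteration in DNA damage repair or cell cycle control, was exposed to compounds; growth inhibition was measured relative to vehicle-treated controls.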

Structure (SMILES) | growth inhibition
Cc1cc2c(Br)cc(Br)c(O)c2nc1C(=O)c1ccccc1 | 16%
N=C1c2ccccc2-c2ccccc21 | 22%
COc1ccc(-c2cn(-c3ccccc3)c3ncnc(N)c23)cc1 | 5%
Nc1ccc(N=Nc2ccccc2)c2ccccc12 | 0%
CS(=O)(=O)C(=Cc1ccccc1Cl)S(C)(=O)=O | 20%
O=C1c2ccccc2C(=O)c2sc(Nc3cc(Cl)ccc3Cl)nc21 | 72% (active)
COC1=CC(=O)c2c(O)c3c(c(O)c2C1=O)C=C(C)OC3O (stereo not drawn) | -2%
NC(=S)N/N=C1\NC(=O)/C(=C/c2ccc3c(c2)OCO3)S1 | 15%
CCN(CC)P(=S)(c1ccccc1CCP(=S)(c1ccccc1)c1ccccc1)N(CC)CC | -3%
CCC(=O)Oc1c(Cl)cc(Cl)c(Cl)c1Cl | 6%
CCOC(=O)C(C)(C)C | 3%
COC1=CC(=O)c2ncccc2C1=O | 6%
O=C1CCSC(=S)N1c1ccccc1C(F)(F)F | 4%
O=C1c2cccc(NCCNCCO)c2C(=O)c2cccc(NCCNCCO)c21 | -8%
CCOc1cc2c(cc1O)CC[C@@H]1[C@@H]2CC[C@]2(C)[C@@H](O)CC[C@@H]12 | 13%
S=C(N/N=C/c1ccccn1)N1CC2CCC(CC2)C1 | 99% (active)
COc1ccc(Nc2nc3ccccc3s2)cc1 | -3%
O=C(OCC1OC(OCC(OC(=O)c2ccccc2)C(OC(=O)c2ccccc2)C(OC(=O)c2ccccc2)c2cnn(-c3ccccc3)n2)C(OC(=O)c2ccccc2)C(OC(=O)c2ccccc2)C1OC(=O)c1ccccc1)c1ccccc1 (stereo not drawn) | -14%
O=C(CBr)Nc1ccc(Cc2ccc(NC(=O)CBr)cc2)cc1 | 20%
CCOC(=O)Sc1nc2ccccc2[nH]1 | 2%

Structure (SMILES) | growth inhibition
C=C1OC(=O)C(=O)N1CC(=O)O | -50%
Nc1ncnc2c1ncn2C1OCC(O)C1O (stereo not drawn) | 33%
CCOC(=O)C(Cc1cc(I)c(Oc2ccc(OC)cc2)c(I)c1)NC(C)=O (stereo not drawn) | 28%
BrCc1ccc([Si](c2ccccc2)(c2ccccc2)c2ccc(CBr)cc2)cc1 | 14%
O=C1OC(C2OC(=O)C(=O)C2C(=O)c2ccc(Cl)cc2)C(C(=O)c2ccc(Cl)cc2)C1=O (stereo not drawn) | -3%
Cc1ccc2c(c1)NC(=O)C(N=[N+]=[N-])(c1ccccc1)C2=O (stereo not drawn) | -2%
NC(=O)C1CCCN1C(=O)C1CCCN(Cc2cc(CN3CCCC(C(=O)N4CCCC4C(N)=O)C3)cc(CN3CCCC(C(=O)N4CCCC4C(N)=O)C3)c2)C1 (stereo not drawn) | -5%
CCCCN(CCCC)CC(O)Cc1cc2ccccc2c2ccccc12 (stereo not drawn) | 1%
CN(/N=C\c1cccc([N+](=O)[O-])c1)C(c1cccc([N+](=O)[O-])c1)N(C)/N=C/c1cccc([N+](=O)[O-])c1 (stereo not drawn) | -1%
O=C(CCl)NC(=O)N(/N=C/c1ccco1)c1ccccc1 | 3%
CC1CCN(CCCOC(=O)c2ccccc2)CC1 | 13%
COC(=O)C1=C(C(=O)OC)C2C(C)=CC(C)=CN2C(C(=O)OC)=C1C(=O)OC (stereo not drawn) | 0%
CO/N=C/c1ccc([N+](=O)[O-])s1 | -44%
N/C(=N\N=C/c1ccc(O)c(O)c1O)NO | 5%
CC1=C[P+](c2ccccc2)(c2ccccc2)C=C(c2ccccc2)O1 | 24%
CC(C)SC(=S)Nc1ccc(Cl)c([N+](=O)[O-])c1 | 15%
Nc1ccc2oc(=O)c3ccccc3c2c1 | 7%
CCCCCSc1nc2ncnc(N)c2[nH]1 | 1%
CC(C)Cn1cnc2c(SCc3cccc(F)c3)nc(N)nc21 | -1%
